In PubChem BioAssay AID2235 (The Scripps Research Institute Molecular Screening Center, 2010):
In all, about 320,000 compounds went through this assay and about 2,800 (0.88%) were called active. What follows is part of a selection rich in actives, with near analogues and random picks from the rest. Values without a mark were called inactive.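 Rule for the calls: active = inhibition above the mean inhibition of all tested compounds plus 3 SD, computed separately for each screening campaign (cut at about 15% in these data); inactive = the rest.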

biological target: Serine/threonine-protein phosphatase PP1-alpha catalytic subunit (Homo sapiens) (UniProt P62136); assay: PP1-alpha phosphatase inhibitors, primary screen, counter-screen for PP5 inhibitor project, biochemical, fluorescence, OMFP substrate, single point (AID 2235); details: purified PP1alpha, at 6.7 µM, hits give high values
Sequence (P62136 whole entry, looked up): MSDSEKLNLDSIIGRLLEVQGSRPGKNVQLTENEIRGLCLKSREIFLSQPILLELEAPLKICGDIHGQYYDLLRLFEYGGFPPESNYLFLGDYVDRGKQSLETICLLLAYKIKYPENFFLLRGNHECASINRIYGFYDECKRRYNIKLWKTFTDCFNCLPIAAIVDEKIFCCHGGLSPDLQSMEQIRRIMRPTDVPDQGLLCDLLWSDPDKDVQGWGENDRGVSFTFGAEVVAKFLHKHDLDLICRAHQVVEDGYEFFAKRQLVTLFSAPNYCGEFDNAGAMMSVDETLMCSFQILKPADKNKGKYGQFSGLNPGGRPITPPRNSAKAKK

| Compound | inhibition |
| --- | --- |
| Cc1cc(C(=O)CCl)c(C)n1CC1COc2ccccc2O1 (stereo not given) | -1.57% |
| Cc1cc(C)c(-c2csc(NC(=O)CCCc3nc4ccccc4c(=O)[nH]3)n2)c(C)c1 | 1.77% |
| Cc1ccc(-c2nn(-c3ccccc3)cc2CN(Cc2ccccc2)C(=O)CCC(=O)O)o1 | -2.67% |
| CCOC(=O)N1CCN(C(=O)c2ccc3c(=O)n(CCc4ccc(OC)c(OC)c4)c(=O)[nH]c3c2)CC1 | 4.83% |
| COCCNC(=O)Nc1ccc2nc(-c3ccco3)c(-c3ccco3)nc2c1 | 22.8% (active) |
| O=C(Nc1ccccc1N1CCN(C(=O)c2ccccc2)CC1)c1ccco1 | 0.05% |
| [2H]C(CCOS(N)(=O)=O)c1ccccc1 (stereo not given) | -3.22% |
| C=CCN(CC=C)S(=O)(=O)c1ccc(C(=O)Nc2sc3c(c2C(N)=O)CCCCC3)cc1 | -0.71% |
| C=CCn1c(SCc2ccc(C(=O)NCCO)cc2)nc2ccccc2c1=O | 2.26% |
| c1ccc(-c2cc(-c3ccccc3)[nH]n2)cc1 | 2.76% |
| O=C(NCc1cccs1)c1cc(-c2ccccn2)nc2ccc(Br)cc12 | 0.34% |
| CCCCCCCC[n+]1cccc(C(=O)N2c3c(nc(N)[nH]c3=O)NC(C)C2C)c1 (stereo not given) | -2.25% |
| CSc1ccccc1NC(=O)c1cc(C2CC2)on1 | 0.1% |
| Nn1c(SCc2ccccc2)nnc1C1CCCCC1 | -2.09% |
| Cc1noc(C)c1S(=O)(=O)NCCc1ccc(S(N)(=O)=O)cc1 | -1.43% |
| COC(=O)c1ccc(-c2c(-c3ccccc3)ncc3cc(OC)c(OC)cc23)cc1 | 1.2% |
| CN1C(=O)/C(=C/c2ccco2)SC1=Nc1cccc(C(=O)O)c1 | -2.67% |
| Cc1ccc(NC(=O)COc2ccc(/C=C3/NC(=O)NC3=O)cc2)cc1 | 19.3% (active) |
| Clc1ccc2c(c1)C1=C(C(c3ccncc3)O2)C(c2ccc(Br)cc2)n2ncnc2N1 (stereo not given) | 20.3% (active) |
| CCCCn1c(SCC(=O)N2CCC(C(=O)OCC)CC2)nc2cc(S(N)(=O)=O)ccc21 | -5.51% |
| CC1(C)O[C@@H]2[C@H](O1)[C@@H](COS(=O)(=O)O)O[C@H]2n1ccc(=O)[nH]c1=O | 1.54% |
| NNC(=O)c1cnn(-c2ccccc2)c1C(F)(F)F | 0.34% |
| O=C(NCCN1CCOCC1)c1cc(-c2cccs2)nc2ccccc12 | -5.13% |

| Compound | inhibition |
| --- | --- |
| COc1ccccc1/C=N\Nc1cc(C)nc(-n2nc(C)cc2C)n1 | 30.7% (active) |
| C1CC1Cc1noc(CN2CCN(CC3CC3)CC2)n1 | -4.45% |
| CCN(CC)CCCNC(=O)CCc1ccccc1 | -3.5% |
| CC(C)NC(=O)NC(=O)COC(=O)c1ccc(NC(=O)CC#N)cc1 | -2.32% |
| C=CCn1c(=N)n(CC(O)COc2ccc(OC)cc2)c2ccccc21 (stereo not given) | -0.92% |
| Oc1c(Cl)cc(Cl)c(Cl)c1Cc1c(O)c(Cl)cc(Cl)c1Cl | 21% (active) |
| COc1ccc(OC(C)C(=O)Nc2cccnc2)cc1 (stereo not given) | 3% |
| Cc1cccnc1NC(=O)c1cccc(S(=O)(=O)N2CCN(c3ccc(F)cc3)CC2)c1 | -3.22% |
| Cc1ccnc(NC(=O)c2ccc(Cl)c([N+](=O)[O-])c2)c1 | -0.42% |
| CCOc1ccc(NC(=O)NNC(=O)c2ccc(Cl)cc2Cl)cc1 | 3.13% |
| Cc1nn(-c2ccc([N+](=O)[O-])cc2)c(N)c1-c1ccccc1 | -0.19% |
| CC(C)(C)NC(=O)Cn1c(SCC(=O)Nc2nccs2)nc2ccccc21 | -0.87% |
| Cc1ccccc1/C=C\c1nc(O)c([N+](=O)[O-])c(=O)[nH]1 | -3.61% |
| O=C(CCCN1C(=O)/C(=C/c2cccs2)SC1=S)Nc1ccc(O)cc1 | -0.73% |
| CCN(CC(=O)Nc1ccc(NC(C)=O)cc1)C(=O)CSC(=S)N1CCCC1 | -1.09% |
| c1ccc(-c2nccc(-c3ccc(-n4cnc5ccccc54)cc3)n2)nc1 | 44.6% (active) |
| CCCc1nnc(NC(=O)CCC(=O)N2CCN(S(=O)(=O)c3ccc(OC)cc3)CC2)s1 | -4.44% |
| CCC(c1nnnn1C1CCCC1)N(Cc1cccs1)Cc1cc2cccc(C)c2[nH]c1=O (stereo not given) | 16.5% (active) |
| Cc1cccc2cc(CN(Cc3cccs3)C(=S)NCc3ccco3)c(=O)[nH]c12 | 16.9% (active) |
| CCCCNCc1ccc(SC)cc1 | -2.43% |
| COc1ccc2nc(NC(=O)NC3CCCCC3)sc2c1 | 0.1% |
| O=C(CSc1nc2ccccc2[nH]1)N/N=C/C=C\c1ccccc1[N+](=O)[O-] | -2.41% |
| CC(=O)c1ccc(N2CCN(S(=O)(=O)c3c(C)[nH]c(=O)[nH]c3=O)CC2)cc1 | -4.3% |

| Compound | inhibition |
| --- | --- |
| COc1ccc(CN2CCN(Cc3ccc(OC)c(OC)c3OC)CC2)cc1 | -0.69% |
| O=C1OC(c2ccc(Cl)cc2)=N/C1=C\c1cccnc1 | -0.8% |
| C=CCOC(=O)C1=C[C@@H](c2ccc3c(c2)OCO3)C[C@@H](OCCCCO)O1 | 5.48% |
| O=C(CSc1nnnn1-c1ccc(O)cc1)N1N=C(c2ccc3ccccc3c2)CC1c1ccccc1 (stereo not given) | -3.09% |
| O=C(NCCc1ccccc1)C1CCC(Cn2c(=O)c3ccccc3n(Cc3cccnc3)c2=O)CC1 (stereo not given) | -0.9% |
| CCOc1ccc(N(CC(=O)Nc2cccc(OC)c2)S(C)(=O)=O)cc1 | -2.47% |
| O=C(O)c1ccccc1OCc1ccccc1Cl | -3.14% |
| CCN(CCCNC(=O)c1ccc2c(c1)NC(=O)CN2C)c1cccc(C)c1 | -0.43% |
| COc1cnc(-c2ccccn2)nc1Oc1ccc(C(C)(C)C)cc1 | 57.9% (active) |
| OCCC1CN(Cc2ccc(Oc3ncccn3)cc2)CCN1CCc1ccccc1 (stereo not given) | -2.28% |
| c1ccc(-c2cc(-c3nnc4sc(-c5ccccn5)nn34)[nH]n2)cc1 | 14% |
| CCOCCCNc1nc(-c2ccccc2)nc2ccccc12 | 3.36% |
| O=C(Cc1cccc2ccccc12)NNC(=O)Nc1ccc(Cl)cc1 | -1.41% |
| CCCCCCCCCCOC(=O)Cn1c(COc2ccc(C)cc2)[n+](C)c2ccccc21 | 44.7% (active) |
| CC(NCc1ccccc1OC1CCCC1)c1ccccc1 (stereo not given) | -3.47% |
| O=C(N/N=C/c1cc([N+](=O)[O-])ccc1O)/C(=C\c1cccs1)NC(=O)c1ccccc1 | 19.9% (active) |
| COc1ccc(/C=N/NC(=O)Nc2ccc3nsnc3c2)c(OC)c1 | 15.8% (active) |
| O=C(NC(=S)NC1CCS(=O)(=O)C1)c1cccc([N+](=O)[O-])c1 (stereo not given) | -0.09% |
| COc1ccccc1NS(=O)(=O)N(C)C | 6.89% |
| CS(=O)(=O)N(CC(=O)N1CCN(c2cccc(Cl)c2)CC1)c1ccccc1 | -1.41% |
| Clc1ccc(-n2nnnc2-c2cnc(-c3ccccn3)nc2-c2cccs2)cc1 | 75.5% (active) |
| O=C(CN1CCN(Cc2ccccc2)CC1)NC(c1ccccc1)c1ccccc1 | 10.6% |
| CCc1ccc(-c2nn(-c3ccccc3)cc2CSC(=N)N)cc1 | 16.1% (active) |

| Compound | inhibition |
| --- | --- |
| O=C(Cn1cc(-c2nnnn2-c2ccc(Cl)cc2)c(=O)c2ccccc21)c1ccccc1 | 1.68% |
| CCCN(CC(=O)Nc1ccc(OC)c(OC)c1)CC(=O)Nc1ccc(F)c(F)c1F | -0.52% |
| O=C(NC(Cc1c[nH]c2ccccc12)C(=O)O)/C(=C/c1ccco1)NC(=O)c1ccccc1 (stereo not given) | -3.53% |
| COc1ccc(CN2CCNC(=O)C2CC(=O)NCc2cn[nH]c2-c2ccccc2)c(F)c1 (stereo not given) | 3.63% |
| CCC(C)N(C(=O)COC(=O)c1nc(Cl)ccc1Cl)C1CCS(=O)(=O)C1 (stereo not given) | -0.12% |
| CCCC[C@H]1COCCS(=O)(=O)N1Cc1cccc(Cl)c1 | -6.26% |
| CC(=O)Oc1cc2c(C(=O)NCCN3CCOCC3)c(C)oc2c2ccccc12 | -0.6% |
| Cc1ccc(C2Nc3cccc4cccc(c34)N2)cc1 | 1.42% |
| COc1ccccc1NC(=O)CSc1nc2sc3c(c2c(=O)n1-c1ccccc1)CCN(C)C3 | 21.4% (active) |
| CCCCC(=O)Nc1ccc(C(=O)Nc2cc(C(F)(F)F)ccc2Cl)cc1 | 1.1% |
| COc1ccc(C2=NN(C(=O)CSc3nnnn3C)C(c3ccco3)C2)cc1 (stereo not given) | -2.47% |
| COC(=O)c1ccc(-n2cnc3ccccc32)nc1 | 1.21% |
| O=C(Nc1nnc(CCOCCOCCc2nnc(NC(=O)c3ccco3)s2)s1)c1ccco1 | -2.12% |
| COc1ccc(NC(=O)c2cc(-c3ccc(C)o3)nc3ccccc23)cc1 | -1.75% |
| CC(=O)N1CCN(CC(C)(C)NS(=O)(=O)c2ccc(C)cc2)CC1 | -0.49% |
| COCCNC(=O)C1CCN(C(=O)C2CC(=O)N(c3ccc(C)cc3)C2)CC1 (stereo not given) | -0.32% |
| Cc1ccc(NS(=O)(=O)c2ccc(N/N=C/c3ccccc3OCC(=O)O)c([N+](=O)[O-])c2)c(C)c1 | 21.9% (active) |
| CCCCCN(C(=O)NC(=O)Nc1cccc(C)c1C)S(C)(=O)=O | 4.61% |
| CSCc1nnc(NC(=O)c2ccc(S(=O)(=O)N3CCCCC3C)cc2)o1 (stereo not given) | 16.8% (active) |
| COc1ccccc1N1CCN(S(=O)(=O)c2ccc3c(c2)NC(=O)CS3)CC1 | 5.88% |
| Cc1ccc(-c2cnc(NC(=O)CCC(=O)N(C)Cc3ccccc3)n2C)cc1 | -3.93% |
